DRD3 antagonist: antagonists of human D3 dopamine receptor. D3R cells, DiscoveRx beta-arrestin luminescence, antagonist mode; hits give low values. hit rate 2.5% among 360,000. max response, negative = inhibition, %. P35462; in the data active = max response below about -50%; inconclusive = no clear call, values can overlap the other calls; note: % is set by controls: 0 for no effect and ±100 for the full control effect
Target sequence (P35462 whole entry, looked up): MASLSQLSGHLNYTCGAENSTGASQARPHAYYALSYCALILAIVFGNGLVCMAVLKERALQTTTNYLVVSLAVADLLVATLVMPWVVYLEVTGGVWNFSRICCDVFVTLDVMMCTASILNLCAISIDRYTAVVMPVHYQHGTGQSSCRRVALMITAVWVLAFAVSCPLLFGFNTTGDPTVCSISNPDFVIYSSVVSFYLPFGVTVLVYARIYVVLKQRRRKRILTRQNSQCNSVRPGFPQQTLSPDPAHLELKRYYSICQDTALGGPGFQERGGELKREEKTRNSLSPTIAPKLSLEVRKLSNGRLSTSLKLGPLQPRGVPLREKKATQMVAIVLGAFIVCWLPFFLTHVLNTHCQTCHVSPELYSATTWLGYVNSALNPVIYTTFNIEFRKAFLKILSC
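Cells expressing the human receptor were seeded at 1500 cells/well, incubated overnight at 37 degrees C in 5% CO2, then exposed to library compounds with dopamine controls for 90 minutes at 37 degrees C before luminescent detection.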
Nrf2 activator: Nrf2 pathway activation. hit rate 0.31% among 410,000. Potency, µM (doses to about 46.1 µM), for the others: at the top dose activation, usual class: activators. AREc32 ARE-luciferase reporter (MCF7-derived line), luminescence, 24 h; note: potency is the fitted concentration of half-maximal effect; % of control where 0% means no effect; nearly all actives have a fitted effect of over 65% in size
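Each well held 1000 AREc32 cells, which were incubated with compound for 24 hr at 37 deg C after overnight attachment, and ARE reporter activity was quantified by firefly luciferase luminescence.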
GRP78 ERSR act: ER stress response induction in glioma; U87-MG GRP78 promoter luciferase reporter, 16 h; Potency, µM, for the others: at the top dose activation, most hits filed as activators; hit rate 0.02% among 420,000; AID 602332; note: potency is the fitted concentration of half-maximal effect; series mostly up to about 76 µM; % of control where 0% means no effect; nearly all actives have a fitted effect of over 35% in size
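Stably transfected U87-MG glioma cells carrying a GRP78-based luciferase sensor; 16 h compound incubation. Luminescence end-point read 10 min after Bright-Glo addition at room temperature.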
D3 ag: agonists of human D3 dopamine receptor; P35462; D3R DiscoveRx beta-arrestin cells, luminescence, 90 min; max activation, %; hit rate 0.58% among 410,000; in the data active = max activation above about 30%; note: 0% is about no effect
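Cells at 1500/well, incubated overnight, then treated with pinned compounds (dopamine as control) for 90 min at 37 degrees C. DiscoveRx reagent added for 30 - 60 minutes at room temperature; luminescence read.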
An asterisk follows results filed as active; ? = inconclusive; . = not tested or not shown; [ ] = dose if it differs, or a comment. Compounds with a hit are over-represented: about 3% of the library has one in this group of screens. Unless noted, calls come from the whole dose curve; as a rule, active = well fitted curve in the direction sought with a large enough effect; inconclusive = small, poorly fitted or top-dose-only effect, or another doubt; inactive = no such curve, though single readings can be large; an effect the other way counts as inactive or inconclusive.

SMILES	DRD3 antagonist	Nrf2 activator	GRP78 ERSR act	D3 ag
CCN1C(=O)C(O)(CC(=O)c2ccc3c(c2)OCCO3)c2ccccc21 (configuration not stated)	34.6	0.3%	-2.1%	3.2
COC(=O)c1ccc(Oc2nc(C)cc(Oc3ccccc3)n2)cc1	0.5	0.0%	-3.4%	-3.9
c1ccc(-n2cc(CNCCc3cscn3)c(-c3ccc4c(c3)OCO4)n2)cc1	-61.9*	4.2%	-2.4%	-23.8
CCOc1ccc(S(=O)(=O)Nc2cccc(C(=O)NCC(c3ccc(OC)cc3)N3CCOCC3)c2)cc1 (configuration not stated)	-24.5	0.2%	-2.6%	-12.5
O=C(NC[C@@H]1CCCO1)c1cccc2c1C(=O)c1ccc(N3CCOCC3)cc1S2(=O)=O	72.5	0.2%	-2.1%	27.4
COc1cnc(-c2ccccn2)nc1N(C)c1ccccc1	-68.2*	16.7%	0.0%	-21.7
CC(=O)c1ccc(Nc2nc(=O)c3cccnc3s2)cc1	-2.8	4.0%	-0.1%	-1.1
Cc1ccc(NC(=O)CSc2nc3c(c(=O)[nH]2)CCC3)cc1Cl	.	3.2%	.	8.2
Cc1ccc(S(=O)(=O)N2CCC(C(=O)NCCc3ccc(S(N)(=O)=O)cc3)CC2)cc1	12.1	0.4%	-2.2%	37.3*
C/C(=N\NC(=S)NCC(C)(C)C)c1cc(F)cc(F)c1O	-87.6*	10µM*	1.9%	-13.1
CC(=O)N1CCc2cc(CNC(=O)Nc3ccccc3C(F)(F)F)ccc21	.	0.4%	-1.7%	-15.6
N#CC1=C(N)C(C#N)(C#N)C(c2cccnc2)C2CN(C(=O)OCc3ccccc3)CC=C12 (configuration not stated)	-74.3*	19.7%	-18.2%	-6.4
Fc1ccc(N2CCN(Cc3nnc(-c4ccccc4Cl)o3)CC2)cc1	.	0.5%	-0.5%	1.9
O=C(C[N+]1(CC(O)c2ccccc2)CCOCC1)c1ccccc1 (configuration not stated)	.	.	-2.2%	.
CCOC(=O)C1=CCC(c2ccccc2C)N(S(=O)(=O)c2ccc(C)cc2)C1 (configuration not stated)	-50.3*	3.9%	-5.2%	-9.0
COc1ccc(C(=O)CC(=O)C(=O)Nc2ccc(C)cc2Cl)cc1	-64.0*	-0.3%	-1.4%	7.9
Cc1ccccc1S(=O)(=O)N1[C@@H](c2ccccc2)C(C(=O)O)=CC[C@H]1c1ccc(Cl)cc1	-55.9*	0.2%	-6.1%	-29.6
COc1ccc(C(=O)NC2CC3CCCC(C2)N3Cc2ccccc2)c(OC)c1 (configuration not stated)	-89.2*	2.6%	-3.0%	-18.3
O=C1CCCN1CCCNCC(=O)N1c2ccccc2Sc2ccccc21	-53.3*	4.1%	-5.4%	-3.1
COc1cc(C(=O)O[C@H]2C/C(C)=C/CC/C(C)=C/[C@@H](O)C2C(C)C)ccc1O (some centres not stated)	.	.	-7.6%	.
C[C@@]12C(C[C@H](O)[C@@]34C[C@@H](CCC13)[C@@H](CO)C4=O)[C@](C)(C(=O)O)CC[C@@H]2O (some centres not stated)	0.0	?	-2.7%	-9.1
O=C(c1c[nH]c2ccccc12)N1CCN(Cc2ccccc2)CC1	-15.4	-0.5%	-4.3%	-10.5
CCc1nnc(NC(=O)c2ccc3c(c2)C(=O)N(C(C)(C)C)C3=O)s1	-24.5	0.4%	7.0%	38.0*
Cc1cccc(-n2c(C)cc(C(=O)NC3CCCCC3)c2C)c1	-10.4	?	3.3%	-2.8
CNc1cccc(-c2cccc(O)c2)n1	-53.0*	0.0%[9.22 µM]	0.9%	-15.3
SMILES	DRD3 antagonist	Nrf2 activator	GRP78 ERSR act	D3 ag
Nc1nc(N=Nc2ccc(O)cc2)cc(=O)[nH]1	-90.1*	-0.9%	-2.2%	-22.3
O=C(/C=C/c1cccc(Cl)c1Cl)OCC(=O)N1CCOCC1	-58.8*	17.8µM*	-2.5%	-2.2
COc1ccc(-c2nc3ccc(C4=C(C)CC(=O)NN4)cc3[nH]2)cc1	.	.	-2.2%	.
CCOc1ccc(C(=O)CC(Sc2ccc(C)cc2)C(=O)O)cc1 (configuration not stated)	-28.0	17.8µM*	-11.6%	-5.1
C[C@@H]1CN([C@H](C)CO)C(=O)c2cc(NC(=O)Nc3ccc4c(c3)OCO4)ccc2O[C@H]1CN(C)Cc1ccncc1	4.3	-0.2%	-2.3%	31.7*
O=C1C2CCCCN2C(=O)N1CCCCN1CCN(c2ccc([N+](=O)[O-])cc2)CC1 (configuration not stated)	-18.4	0.8%	-5.0%	-10.6
COc1ccc(-c2nc(CN3CCN(c4ccccc4OC)CC3)c(C)o2)cc1	-70.9*	4.4%	-2.7%	-34.7
O=C(COc1ccccc1O)NCCN1CCOCC1	-1.2	3.6%	-1.2%	-14.6
C=CCc1cc(Cl)ccc1OCCOCCNCCOC	-15.8	-2.6%	-5.1%	-29.9
C=CN1CCCC1=O	.	.	-4.8%	.
C=CCOc1cccc(C2/C(=C(/O)c3ccccc3)C(=O)C(=O)N2CCN2CCOCC2)c1 (configuration not stated)	-10.2	-0.7%	-0.3%	-3.7
O=C(NCCCN1CCOCC1)/C(=C/c1ccc(-c2cccc([N+](=O)[O-])c2)o1)NC(=O)c1ccccc1	2.8	4.6%	-4.7%	-1.0
CC(=O)Nc1nnc(S(N)(=O)=O)s1	1.5	-1.3%	-6.3%	20.9
CN(C)CC(C)(O)c1ccc2c(c1)CN(Cc1cccn1-c1ncccn1)CCO2 (configuration not stated)	.	.	-2.6%	.
COc1ccc2cc(CNCc3ccccc3C(F)(F)F)c(N3CCCC(CO)C3)nc2c1 (configuration not stated)	.	.	-1.5%	.
N#Cc1c(-c2ccccc2)nc(-c2ccccc2)[nH]c1=O	-58.0*	-0.4%	-1.9%	2.0
Cc1sc2nc(C)n(/N=C/c3ccccc3O)c(=O)c2c1C	41.0	0.0%	-5.9%	35.0*
CCCCCN(C(=O)CCC(=O)OCC(=O)N(C)Cc1ccccc1C)c1c(N)n(CCCC)c(=O)[nH]c1=O	8.4	0.3%	-6.2%	-0.9
Cc1cccc(C)c1NC(=O)C(c1ccc(C#N)cc1)n1c(=O)c(-c2ccccc2)nc2ccccc21 (configuration not stated)	-60.1*	.	.	-18.7
COc1cc(=O)n2c(c1C(=O)N(C)Cc1nccs1)CCN(Cc1c(F)ccc(F)c1F)CC2	.	.	-4.2%	.
COc1ccc(C(CNC(=O)c2oc3ccc(Cl)cc3c2C)N2CCCCC2)cc1 (configuration not stated)	-103.3*	-0.5%	-4.6%	-17.9
CN(C)c1c(Cl)cc(/C=C/c2ccnc3ccccc23)cc1Br	.	.	-2.1%	.
CCOC(=O)CC(NC(=O)CCc1c(C)nc2c(c(C)nn2-c2ccc(C)c(C)c2)c1C)c1ccc(C)cc1 (configuration not stated)	.	-1.3%	2.8%	4.2
CCOC(=O)C(=C1Nc2ccccc2N1)n1c(-c2cnccn2)nc2ccccc21	-15.5	14.9%	.	-13.9
O=C(Nc1ccc2c(c1)OCCO2)C(CCc1ccccc1)N1CCN(C/C=C/c2ccccc2)CC1 (configuration not stated)	-108.7*	8.8%	-3.8%	-6.8
CCOc1c(Cl)cc(C(=O)NCCN2CCCCC2)cc1Cl	-73.1*	0.2%	-5.6%	-52.5
S=C(Nc1ccc(Cl)c(Cl)c1)NC1CCN(Cc2ccccc2)CC1	-55.1*	-2.4%	1.4%	-7.4

Source: PubChem
